Bioassay records (PubChem)
This is a sample that favours compounds with a hit; in the whole collection about 2.6% have one here.
697 NFkB inh = lowers PMA/ionomycin-induced NF-kB signal in 697 B cells | 697 B-cell NF-kB luciferase reporter, 16 h | hit rate 0.33% among 330,000 | inhibition, % at 4 µM; in the data active means inhibition above about 35%
TAG inh = inhibitors of triacylglycerol accumulation; AID 651582; inhibition, % at 12.5 µM; hit rate 0.66% among 230,000; H9c2 cells, Nile Red lipid (TAG) fluorescence; cells loaded with 200 µM oleic acid;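 active means pattern-corrected inhibition of lipid staining of at least 50% with the nuclear-stain viability signal not falling by more than 50%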;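 further: 0% = DMSO wells and 100% = triacsin C control wells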
H9c2 protect = modulators protecting cardiomyocytes from myocardial damage; hit rate 0.63% among 360,000; AID 588492; protection from H2O2 cell death, % at 20 µM; H9c2 cardiomyocytes, H2O2 injury protection, ATPLite, 2 h;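 active means compounds giving at least 50% protection of heart cells from peroxide-induced death in the single-dose screen, raw or plate-pattern-corrected value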;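 further: 0% = DMSO wells with peroxide and 100% = DMSO wells without peroxide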
Jurkat NFkB inh = inhibitors of the PMA/ionomycin-induced NF-kB reporter in Jurkat cells | hit rate 0.53% among 330,000 | inhibition, % at 4 µM | PMA/ionomycin-induced NF-kB luciferase reporter, luminescence; in the data active means inhibition above about 50%
Gli-Sufu block = blocks Gli-Sufu signaling in a luciferase reporter. Sufu-KO-LIGHT fibroblasts, Gli luciferase reporter luminescence. inhibition, % at 5 µM. hit rate 0.74% among 340,000;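 active means inhibition above about 55%, limit read from the data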;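 further: 0% = DMSO-treated cells and 100% = wells with medium but no cells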
COUP-TFII inh = inhibitors of human COUP-TFII (NR2F2). P24468. HEK293T NGFI-A luciferase reporter, luminescence. inhibition, % at 8.6 µM. hit rate 0.7% among 370,000;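 active means inhibition above a per-plate cutoff, mean inhibition of test wells between control levels plus 3 SD, cut at about 38% in these data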;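 further: cells cotransfected with COUP-TFII expression vector driving the NGFI-A reporter; 0% = median of COUP-TF2 test wells and 100% = reporter-only cells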
Target sequence (P24468 whole entry, looked up): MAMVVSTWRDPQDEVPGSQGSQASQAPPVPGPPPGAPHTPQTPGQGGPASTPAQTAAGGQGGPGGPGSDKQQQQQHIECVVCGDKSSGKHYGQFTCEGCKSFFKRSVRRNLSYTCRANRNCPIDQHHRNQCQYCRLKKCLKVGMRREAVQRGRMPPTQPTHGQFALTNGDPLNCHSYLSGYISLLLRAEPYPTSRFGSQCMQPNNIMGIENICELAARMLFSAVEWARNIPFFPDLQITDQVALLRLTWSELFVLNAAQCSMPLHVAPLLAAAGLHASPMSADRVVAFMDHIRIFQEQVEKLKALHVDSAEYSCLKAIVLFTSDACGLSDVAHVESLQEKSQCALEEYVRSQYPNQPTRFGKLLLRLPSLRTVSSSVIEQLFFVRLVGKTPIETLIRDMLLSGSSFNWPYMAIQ
Jurkat NFkB conf = inhibitors of the PMA/ionomycin-induced NF-kB reporter in Jurkat cells, retest; hit rate 27% among 2,700; AID 435020; Jurkat NF-kB luciferase, 16 h; shares compounds with Jurkat NFkB inh; inhibition, % at 4 µM;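 active means inhibition reaching about 45% at 4 µM in either replicate, limit read from the data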;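 further: plate controls were PMA/ionomycin stimulated DMSO wells for no effect and unstimulated DMSO wells for full effect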
697 NFkB conf = lowers PMA/ionomycin-induced NF-kB signal in 697 B cells; shares compounds with 697 NFkB inh; 697 B-cell NF-kB luciferase, 16 h; inhibition, % at 4 µM; hit rate 35% among 2,000; in the data active means inhibition mostly above about 28%, no sharp cut-off; inactive means mostly below about 22%
* hit, by the source's call; nt = not tested or not shown.

SMILES | 697 NFkB inh | TAG inh | H9c2 protect | Jurkat NFkB inh | Gli-Sufu block | COUP-TFII inh | Jurkat NFkB conf | 697 NFkB conf
COc1ccc(-c2nnc(SCC(C)C)o2)cc1 | -196 | -11 | -2 | -189 | -41 | -69 | -94 | nt
N#Cc1ccc(CSc2nnc(-c3cccnc3)n2-c2ccccc2)cc1 | -5 | nt | -3 | -4 | 2 | 19 | nt | nt
O=C(CCN1CCN(c2ccccc2)CC1)c1ccc(Cl)cc1 | 2 | nt | -14 | 13 | 2 | -1 | nt | nt
O=C(NCCc1c[nH]c2ccccc12)OCc1cn(-c2ccc(F)cc2F)nn1 | nt | nt | nt | nt | nt | 6 | nt | nt
CC(C)Nc1ncnc2c1cnn2-c1ccc(Cl)cc1 | -422 | -10 | -28 | -202 | -95 | -4 | -184 | -446
COc1ccc(-c2csc(Nc3ccc(C)cn3)n2)cc1OC | -8 | -12 | 0 | -15 | -28 | -7 | nt | nt
CCc1ccc(Nc2ncc3c(n2)CC(C)CC3=O)cc1 (stereo not drawn) | -164 | 14 | -2 | -172 | -112 | -33 | -91 | nt
Cc1ccc(NC(=O)c2noc3c2CCCCC3)cc1C | -317 | nt | -4 | -248 | -88 | -58 | -114 | -306
CC(=Nc1ccccc1)c1sc2ccccc2c1O | -251 | nt | -9 | -158 | -89 | -55 | -17 | -23
C#CCNC(=O)C[C@H]1C[C@@]2(C(=O)OC)C(=C[C@H](C(C)C)O[C@@H]2C2CC2)N(CCC2=CCCCC2)C1=O | nt | nt | nt | nt | nt | 2 | nt | nt
O=C(Nc1ccccc1O)c1ccc(NC(=O)C2CC2)cc1 | -299 | -20 | -8 | -38 | -40 | 16 | nt | -286
Cc1ccccc1S(=O)(=O)N(C)C[C@@H]1OCc2cn(nn2)CCCC(=O)N([C@@H](C)CO)C[C@H]1C | nt | nt | nt | nt | nt | -5 | nt | nt
Nc1c2c(nc3sc4c(c13)CCCCC4)CCCCC2 | -260 | nt | -8 | -177 | -90 | -56 | -98 | -204
O=C(/C=C/c1ccccc1)Nc1cccc(C(=O)O)c1 | 82* | 8 | -28 | 82* | -80 | -39 | 76* | 79*
COc1ccc(CNS(=O)(=O)/C=C/c2ccc(OC)cc2CNC(=O)OC(C)(C)C)cc1 | nt | nt | nt | nt | nt | -7 | nt | nt
Cc1cccc(C(=O)N[C@H]2CC[C@@]34CCCN3C(=O)CCC[C@H]4[C@H]2C)c1 | nt | nt | nt | nt | nt | -10 | nt | nt
COc1cc(/C=N/NC(=O)c2cccnc2)ccc1OC(=O)c1ccco1 | 5 | nt | 3 | -9 | -13 | 4 | nt | nt
COc1ccc(C(=O)Nc2nc3ccccc3s2)c(OC)c1 | 69* | nt | -20 | 85* | 88* | 99* | 91* | 60*
COc1cccc(-c2cccc3c4c([nH]c23)[C@@H]2C[C@H]3[C@@H](C(=O)N2CC4)[C@H](C)ON3C)c1 | nt | nt | nt | nt | nt | 14 | nt | nt
COc1ccc(/C=N/NC(=O)CCn2cnc3ccccc32)cc1 | -16 | 8 | 0 | 5 | 18 | -11 | nt | nt
O=C(Nc1ccc(-c2nc3ccccc3s2)c(O)c1)C1=COCCO1 | -335 | nt | -17 | -242 | -75 | -54 | -72 | -134
COc1ccc(/C=N/n2c(C)nc3ccccc3c2=O)cc1 | -19 | nt | 5 | -18 | -19 | -20 | nt | nt
O=C(Nc1ccc(F)cc1Cl)C1CCCN1S(=O)(=O)c1cccc2cccnc12 (stereo not drawn) | nt | nt | nt | nt | nt | 7 | nt | nt
CCCN(CCC)C(=O)c1ccc2nc(-c3ccc(OC)c(OC)c3)c(-c3ccc(OC)c(OC)c3)nc2c1 | 2 | nt | 13 | 8 | 8 | -19 | nt | nt
Oc1cc(O)cc(-c2cc3ccc(O)cc3o2)c1 | 38* | nt | -10 | -74 | 6 | -7 | nt | 35*
C/C(=N\N1CCN(Cc2ccccc2Cl)CC1)c1ccc([N+](=O)[O-])cc1 | -3 | -9 | 2 | 51* | 5 | 9 | -7 | nt
C=CCN(C)CC#Cc1ccccc1C | nt | nt | nt | nt | nt | -1 | nt | nt
COc1cccc(NC(=O)CN(C)C(=O)Cn2[nH]c(=O)c3ccccc3c2=O)c1 | 24 | -4 | 40 | 9 | -8 | 8 | nt | nt
Cc1ccc(Nc2nc(-c3c(C)nc4ccccn34)cs2)cc1 | -396 | nt | -14 | 83* | 62* | -48 | 62* | -54
